Source: the OligoGym collection

The sequences below were run against CBL (assay: pooled miR-30 sensor sort-seq; sequence = guide strand). Details: shRNA.
Further: reference of the scale not given here.

Row | Sequence | sensor-assay potency score (higher = more potent)
1 | TTGGGTTCTGACACAACCGCAC | 0.227
2 | TTGCTTAGTTTTCTTCATCAAA | -1.12
3 | TTTCTTCATCAAATTCTCCATA | -0.795
4 | TGAGGGAACACATACTCGCTGC | -0.456
5 | TTATTGTGAGGGATTGTCTGGA | 0.335
6 | TTTGTGAATGAATTTCTGGAGC | -0.665
7 | TATCTGAGAGAGTTCGGCGGGC | -0.0196
8 | TTTATTGTGAGGGATTGTCTGG | -0.649
9 | TTTCACTTCGTCATACGTCAAA | -0.674
10 | ATGCACTTCATGTAGAGCCTGT | 0.672
11 | TTTGGGTTCTGACACAACCGCA | -1.29
12 | ATCTTGACAAGATAGTACGGAG | -1.09
13 | TGTTGTAGGATCACCATCCAGA | 0.05
14 | TTCCTGAGCAAAGAGGACCAGG | -0.903
15 | TACAGCTATCAATCTGCTGGTC | -0.313

Each sequence was assayed against CBR1 in the same assay as above. Details: shRNA.

Row | Sequence | sensor-assay potency score (higher = more potent)
16 | TTTGTTTTCATCGTCACTTCAG | 0.571
17 | TTCTGTGCACACATCTCGGGTA | 0.677
18 | TCTGTGCACACATCTCGGGTAC | -0.133
19 | TTGAATATGAAAGGGTGTGGGA | 0.163
20 | ATCGTCGATGTCCAGCTGGTGG | -1.35
21 | TTACGTAGTCAACTGAGTGCGT | 0.669
22 | TATGACATTGTAAATGCCCTTT | -0.242
23 | TTATTAGAGGGAGTAATTCTGT | -0.254
24 | TTAGTAGTACATTAGTGAGTGC | -0.244
25 | ATTCTGTGCACACATCTCGGGT | -0.951
26 | TTCAGCTTGAATATGAAAGGGT | 0.264
27 | TTCTCTGAAACAAATTGTCCAT | -0.572
28 | TTGTTTTCATCGTCACTTCAGC | -0.315
29 | TCAGTGATGGTCTCACTGCGGA | -1.01
30 | TTTTCATCGTCACTTCAGCTTG | -0.702
31 | TATTAGAGGGAGTAATTCTGTG | -0.602
32 | AATTCTGTGCACACATCTCGGG | -0.452
33 | TCTCTGAAACAAATTGTCCATG | -1.29
34 | TCAATTAGTAGTACATTAGTGA | 0.828
35 | TAAGAGATCATTTTTTTTCTTA | 0.534
36 | TTCAGGAGGATCTTGTCCCCTT | -0.643
37 | TAATTCTGTGCACACATCTCGG | -0.638
38 | TAGTACATTAGTGAGTGCTAAT | -1.35
39 | TCATCGTCACTTCAGCTTGAAT | -1.32
